# Assay outcomes from PubChem BioAssay.
# A selection: hits, their analogues and other compounds. The true share with any hit is near 7.3%.
# Luc counter = blocks Kinase-Glo luciferase, a counter-screen artifact; Q27757; Kinase-Glo luciferase, ATP luminescence, 8 min; Potency, µM (highest dose often 38.3 µM), for inactives: top-dose activity change, negative = inhibition, usual class: inhibitors; actives 0.28% (n = 200,000); AID 1379; also: % is scaled to controls: 0 for no effect and ±100 for the full control effect; nearly all actives have a fitted effect of over 60% in size
#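 Kinase-Glo luciferase light output from ATP and luciferin was measured with 10 uM ATP, within the enzyme's linear range. Buffer: 50 mM imidazole pH 7.2, 50 mM KCl, 7 mM MgCl2, 0.01% Tween 20, 0.05% BSA; luminescence read after 8 min at ambient temperature.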
# FLuc modulator = counter-screen for miR-21 project: firefly luciferase inhibitors or activators. P08659. purified FLuc, Km substrates, luminescence inhibition. Potency, µM (top dose mostly 57.5 µM), for inactives: at the top dose activity change, negative = inhibition, actives largely listed as inhibitors. actives 6.9% (n = 360,000). AID 588342;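 also: plate controls were vehicle for no effect and reference inhibitor for full effect; nearly all actives have a fitted effect of over 55% in size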
# Target sequence (P08659 whole entry, looked up): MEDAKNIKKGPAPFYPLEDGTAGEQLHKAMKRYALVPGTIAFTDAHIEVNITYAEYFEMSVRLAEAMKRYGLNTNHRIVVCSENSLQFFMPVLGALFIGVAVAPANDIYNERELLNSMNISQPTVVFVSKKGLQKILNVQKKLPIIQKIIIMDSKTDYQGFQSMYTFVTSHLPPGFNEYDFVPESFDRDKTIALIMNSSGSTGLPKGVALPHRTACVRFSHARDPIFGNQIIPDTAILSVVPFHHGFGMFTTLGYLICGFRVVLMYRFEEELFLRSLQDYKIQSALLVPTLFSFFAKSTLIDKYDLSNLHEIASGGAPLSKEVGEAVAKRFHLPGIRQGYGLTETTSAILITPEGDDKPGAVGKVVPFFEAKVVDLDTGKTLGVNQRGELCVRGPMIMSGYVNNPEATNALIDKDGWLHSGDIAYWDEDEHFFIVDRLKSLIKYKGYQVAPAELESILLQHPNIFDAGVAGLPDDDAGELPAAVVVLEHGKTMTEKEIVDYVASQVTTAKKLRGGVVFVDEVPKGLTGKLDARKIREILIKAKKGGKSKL
#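 Purified P. pyralis luciferase (10nM final) with 10uM D-luciferin and 10uM ATP (Km levels) in 50mM Tris acetate pH 7.5, 10mM Mg acetate, 0.01% Tween-20, 0.05% BSA; qHTS 6-point titration, ~60 µM downward; luminescence read.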
# Rab9 prom act = Rab9 promoter activation; Huh7 Rab9 promoter-luciferase reporter, luminescence, 24 h; AID 485297; actives 2.8% (n = 320,000); Potency, µM (top dose mostly 9.22 µM), without a hit: top-dose activation, negative = inhibition, hits mostly activators; also: % of control where 0% means no effect; nearly all actives have a fitted effect of over 60% in size
#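 Cells were plated at 1500 per well in reduced-serum medium with 10% FBS and left 2 h. Compound in DMSO was then added for 24 h at 37 °C. Reporter signal was read by luminescence after 10 min with luciferase detection reagent.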
# NPC1 prom act = NPC1 promoter activation; Huh7 NPC1 promoter luciferase reporter, 24 h; Potency, µM (top dose mostly 9.22 µM), for inactives: top-dose activation, hits mostly activators; actives 2.4% (n = 320,000); AID 485313; also: % of control where 0% means no effect; nearly all actives have a fitted effect of over 60% in size
#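 Luciferase expression driven by the NPC1 promoter was measured in stably transfected Huh7 cells after a 24 h compound incubation, using a luciferase reagent and a luminescence read.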
# SMN2 splice up = increases expression of the SMN2 splice variant | actives 2.8% (n = 210,000) | HEK293 SMN2-luciferase splicing reporter, luminescence, 30-36 h | Potency, µM (doses to about 46.1 µM), inactives show at the top dose activity change, positive = activation, usual class: activators; also: % of control where 0% means no effect; nearly all actives have a fitted effect of over 55% in size
#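 qHTS luciferase splicing reporter: luminescence rises when SMN2 exon 7 is included in transfected HEK293 cells. Compound exposure lasted 30-36 h at 37C, with 4.5 mM final sodium butyrate as control, followed by a ONE-Glo read.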
# Numbers without * were called inactive; ? = inconclusive; · = no result shown; [ ] = dose if it differs, or a comment. Calls follow the shape of the dose curve; as a rule, active = well fitted curve in the direction sought with a large enough effect; inconclusive = small, poorly fitted or top-dose-only effect, or another doubt; inactive = no such curve, though single readings can be large; an effect the other way counts as inactive or inconclusive. Potency is read from the fitted curve at half-maximal effect.
SMILES,Luc counter,FLuc modulator,Rab9 prom act,NPC1 prom act,SMN2 splice up
COc1ccccc1-c1cc(C(=O)Nc2cc(OC)c(OC)c(OC)c2)no1,·,-19.2%,·,·,-31.8%
Cc1cc2c(cc1S(=O)(=O)NCc1ccc(F)cc1)OCCN2C,·,-13.4%,·,·,·
O=C(Nc1ncc([N+](=O)[O-])s1)c1cccs1,·,8.49µM*,1µM*,0.891µM*,·
CCOC(=O)C1(Cc2cccc(OC)c2)CCCN(S(=O)(=O)N(C)C)C1 (stereo unspecified),·,10.7%,0.7%,-4.2%,·
CC1CCN(C(=O)Nc2cccc(NC(=O)N3CCC(C)CC3)c2)CC1,-4.0%,15.1µM*,0.3%,9.8%,5.5%
COc1ccc(CCNC(=O)Cn2nnc(C(=O)Nc3ccc(Br)cc3)c2N)cc1OC,·,9.53µM*,-6.7%,-1.2%,·
COC(=O)c1ccc(NC(=O)Cc2ccccc2)cc1,1.9%,15.1µM*,2.51µM*,3.98µM*,9.3%
Cc1cccc(C(=O)Oc2ccc(/C=N/NC(=O)c3ccc(O)cc3)cc2)c1,·,?,3.8%,-2.4%,·
O=C(N/N=C/c1cccc(C(F)(F)F)c1)c1ccccc1O,-2.4%,6.75µM*,15.3%,18.2%,-8.9%
O=C(CCN1CCN(CCO)CC1)Nc1ccc(C2CCCC2)cc1,-0.8%,4.3%,-2.9%,-9.3%,-16.8%
COc1cccc(Nc2ccccc2C(=O)O)c1,-0.6%,26.9µM*,12.7%,0.8%,?
CC(=O)N1c2ccccc2CC1C(=O)N1CCN(c2cccc(C)c2C)CC1 (stereo unspecified),·,3.7%,·,·,·
Cc1nn(-c2nnc(NCc3ccccc3)nn2)c(C)c1Br,-5.5%,21.3µM*,?,22.8%,·
CCCc1cc(C(=O)Nc2nccs2)cs1,-14.9%,1.9µM*,1.26µM*,1.78µM*,3.98µM*
CCOC(=O)C(C)N1C(=O)S/C(=C/c2cc(C)n(-c3ccncc3)c2C)C1=O (stereo unspecified),-1.0%,?,20.9%,-0.1%,-20.1%
CCOC(=O)c1cc(S(=O)(=O)N2CCN(c3ccc(F)cc3)CC2)[nH]n1,·,-5.5%,·,·,·
CC(=O)c1sc(NC(=O)c2ccc(C)c(C)c2)nc1C,-2.3%,2.39µM*,1.78µM*,1.58µM*,8.91µM*
COc1ccc(C2=C(N)c3ccccc3C2=O)cc1,?,10.7µM*,4.47µM*,4.47µM*,?
C[C@@]12CCC(=O)C=C1CC[C@H]1C2[C@@H](O)C[C@]2(C)[C@@H]1CC[C@@]2(O)C(=O)CO (stereo partly specified),-3.6%[7.66 µM],·,·,·,11.4%[9.22 µM]
CCc1ccc(S(=O)(=O)c2c[nH]c3cc(OC)c(OC)cc3c2=O)cc1,·,2.8%,·,·,8.2%
O=C(Nc1nc2ccccc2s1)c1ccc(OCC2CCCO2)cc1 (stereo unspecified),·,0.757µM*,0.398µM*,3.16µM*,·
CC(C)(C)C(=O)Cn1c(=O)n(-c2ccc(Cl)cc2)c(=O)c2c3c(sc21)CCCC3,·,3.6%,·,·,-0.7%
CCc1ccccc1NCc1nnc2n1CCCCC2,·,-2.6%,·,·,·
O=C(COc1ccc2c3c(c(=O)oc2c1)CCC3)Nc1ccccn1,·,0.269µM*,5.01µM*,0.398µM*,·
O=C(CC(=O)N/N=C/c1ccc(F)cc1)N/N=C/c1ccc(F)cc1,·,15.1µM*,2.4%,1.4%,·
SMILES,Luc counter,FLuc modulator,Rab9 prom act,NPC1 prom act,SMN2 splice up
COc1ccc2c(c1)CC/C(=C\c1ccc(OC)c(Cn3nc(C)cc3C)c1)C2=O,-0.6%,?,-3.5%,-3.7%,-15.4%
COc1ccc(-c2cc(C(=O)Nc3ccccc3O)c3ccccc3n2)cc1OC,-3.8%,?,-1.8%,-5.9%,-40.9%
COCCCn1cnc2oc3nc4ccccc4nc3c2c1=O,-7.3%,7.57µM*,0.631µM*,1.58µM*,10µM*
O=C(Oc1cccnc1)c1ccco1,13.6%,2.7%,-5.4%,-5.0%,-9.8%
CCOc1ccc(/C=C2\SC(=S)N(N3C(=O)C4CC4C3=O)C2=O)cc1 (stereo unspecified),0.7%,?,0.4%,-2.4%,5.0%
Cc1ccc(-n2ncc(C(=O)NCc3ccc4c(c3)OCO4)c2C2CCN(C(=O)OC(C)(C)C)CC2)c(C)c1,·,-0.8%,·,·,·
O=C(Nc1ccc(Br)cn1)c1cccc(-c2cc3ccccc3oc2=O)c1,-0.9%,12µM*,3.98µM*,1.78µM*,11.2µM*
N#C/C(=C\c1ccc(OCc2ccc(F)cc2)cc1)C(=O)Nc1cccc(C(=O)O)c1,·,?,16.4%,6.2%,·
CC(C)(C)c1csc(N/N=C/c2ccc(O)cc2)n1,·,21.3µM*,?,29.3%,·
COCCNc1oc(-c2ccccc2Cl)nc1C#N,0.0%,19µM*,9.1%,17.2%,0.0%
CN1[C@@H]2CC[C@H]1CC(OC(=O)[C@@H](CO)c1ccccc1)C2 (stereo partly specified),0.8%[17.1 µM],·,·,·,-0.7%[20.6 µM]
Cc1ccccc1Nc1nc(-c2sc(NC(=O)c3cccc(Cl)c3)nc2C)cs1,-7.1%,?,0.1%,-0.6%,-18.3%
c1ccc(-n2nnnc2SCc2cn3ccccc3n2)cc1,-1.9%,-3.2%,8.2%,6.9%,9.2%
COc1ccc(-c2cc(=NC(CC(C)C)C(=O)O)c3cc(C)ccc3o2)cc1 (stereo unspecified),1.9%,0.849µM*,3.5%,?,11.2µM*
C=CCNC(=O)CCc1nnc(C2(c3ccc(Cl)cc3)CCC2)o1,-4.9%,16.9µM*,3.16µM*,29.1%,8.91µM*
Cc1cc(C)cc(NC(=O)CSc2ccc(-c3ccccn3)nn2)c1,·,?,-0.7%,-0.3%,·
CC(=O)Nc1sc(N/N=C/c2ccccc2)nc1-c1ccc(C)cc1,·,8.49µM*,-2.0%,-1.4%,·
O=C(N/N=C/c1c[nH]c2ccccc12)c1cc(-c2cccc3ccccc23)n[nH]1,1.6%,15.1µM*,-0.7%,-11.7%,17.7%
O=C(CSc1cccc[n+]1[O-])c1cc2ccccc2o1,-2.3%,19µM*,?,?,-25.3%
COc1ccc(C(=O)OC2=C(C(=O)c3ccccc3)N(C)S(=O)(=O)c3ccccc32)cc1OC,·,-6.1%,·,·,-4.9%
CN(C)C1(CNC(=O)COc2ccc(C(C)(C)C)cc2)CCCCC1,·,1.0%,·,·,·
C[C@@H](NC(=O)c1coc(=O)c(Br)c1)c1ccccc1,4.5%,-2.3%,8.2%,2.0%,12.6µM*
Cc1ccc(S/C=C\C(=O)c2ccccc2)cc1,-22.2%,0.135µM*,11.3%,10.2%,-3.3%
CCOc1ccccc1OC(=O)c1cc2ccccc2oc1=O,-0.4%,?,-4.3%,1.9%,3.5%
COc1ccc(-c2ccc(-c3noc(-c4ccccc4)n3)c(OC)n2)cc1,0.9%,-18.5%,1.6%,-2.7%,5.9%
SMILES,Luc counter,FLuc modulator,Rab9 prom act,NPC1 prom act,SMN2 splice up
O=C(Nc1ccncc1)c1cccs1,-10.6%,3.4%,2.9%,-1.0%,13.7%
CCn1c(SCC(=O)Nc2ccc(-c3nc4ccc(C)cc4s3)cc2)nnc1-c1ccccc1,-0.3%,?,0.631µM*,?,0.562µM*
Cn1ncc(Br)c1C(=O)N/N=C/c1cccc(OC2CSC2)c1,-6.2%,-13.3%,-12.6%,-5.6%,-9.7%
c1ccc(-c2cn3c(n2)-c2ccccc2C3)cc1,7.08µM*,0.426µM*,0.562µM*,3.16µM*,0.501µM*
COc1ccc(NC2CCCN(C(=O)CN3CCOC3=O)C2)cc1 (stereo unspecified),·,10.7µM*,?,?,·
COCc1cc(C)nc2sc(C(=O)Nc3nccs3)c(N)c12,0.4%,16.9µM*,?,?,11.6%
CCN1C(=O)C2(C(C#N)=C(N)Oc3n[nH]c(-c4ccc(Cl)cc4)c32)c2ccccc21 (stereo unspecified),-4.5%,-0.9%,-8.5%,-1.6%,10.3%
CCOc1ccc(C(c2c(C)[nH]n(-c3ccccc3)c2=O)c2c(C)[nH]n(-c3ccccc3)c2=O)cc1OC,·,3.01µM*,·,·,-1.4%
